Source: the supplement of paper PMC12282887
± gives the standard deviation of the averaged measurements.

Legend:
Test in all cases: promoter activity interaction Z-score (Lux/OD deviation from empty-vector control); higher = stronger promoter induction by the compound
[1] = tested on: E. coli BW25113 acrABp lux reporter
Summary of the method: (§1)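 Every compound was given at four 1:2 dilutions, in biological duplicates, to E. coli BW25113 carrying low-copy luxCDABE promoter reporters in wild-type or single-gene deletion backgrounds. Growth in 40 µl LB Lennox in 384-well plates at 37°C was followed by OD600 and luminescence readings every 30 min for 12 h, integrated over 0–8 h for wild type and 1–9 h for deletion strains, with wells below 10% of the median growth value excluded. Scores are Z-transformed residuals of growth-normalised luminescence fitted against a control.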

[2] = tested on: E. coli BW25113 micFp lux reporter
Summary of the method: as §1

[3] = tested on: E. coli BW25113 ompFp lux reporter
Summary of the method: as §1

[4] = tested on: E. coli BW25113 robp lux reporter
Summary of the method: as §1

[5] = tested on: E. coli BW25113 soxSp lux reporter
Summary of the method: as §1

[6] = tested on: E. coli BW25113 tolCp lux reporter
Summary of the method: as §1

[7] = 0.53 µg/ml, genetic background: wild type
[8] = 0.53 µg/ml, genetic background: ΔmarA
[9] = 0.53 µg/ml, genetic background: Δrob
[10] = 0.53 µg/ml, genetic background: ΔsoxS
[11] = 1.1 µg/ml, genetic background: wild type
[12] = 1.1 µg/ml, genetic background: ΔmarA
[13] = 1.1 µg/ml, genetic background: Δrob
[14] = 1.1 µg/ml, genetic background: ΔsoxS
[15] = 2.1 µg/ml, genetic background: wild type
[16] = 2.1 µg/ml, genetic background: ΔmarA
[17] = 2.1 µg/ml, genetic background: Δrob
[18] = 2.1 µg/ml, genetic background: ΔsoxS
[19] = 4.2 µg/ml, genetic background: wild type
[20] = 4.2 µg/ml, genetic background: ΔmarA
[21] = 4.2 µg/ml, genetic background: Δrob
[22] = 4.2 µg/ml, genetic background: ΔsoxS

Cc1onc(-c2ccccc2)c1C(=O)N[C@@H]1C(=O)N2[C@@H]1SC(C)(C)[C@@H]2C(=O)O [Oxacillin]
promoter activity interaction Z-score [1, 7]: 0.053 ± 0.18
promoter activity interaction Z-score [1, 8]: -0.268 ± 0.44
promoter activity interaction Z-score [1, 9]: -0.0793 ± 0.23
promoter activity interaction Z-score [1, 10]: -0.33 ± 0.59
promoter activity interaction Z-score [1, 11]: 0.196 ± 0.12
promoter activity interaction Z-score [1, 12]: 1.12 ± 0.86
promoter activity interaction Z-score [1, 13]: 0.498 ± 0.18
promoter activity interaction Z-score [1, 14]: -0.172 ± 0.078
promoter activity interaction Z-score [1, 15]: 0.0571 ± 0.33
promoter activity interaction Z-score [1, 16]: 0.268 ± 0.39
promoter activity interaction Z-score [1, 17]: -0.074 ± 0.13
promoter activity interaction Z-score [1, 18]: 0.181 ± 0.15
promoter activity interaction Z-score [1, 19]: 0.273 ± 0.22
promoter activity interaction Z-score [1, 20]: 0.585 ± 0.21
promoter activity interaction Z-score [1, 21]: 0.529 ± 0.22
promoter activity interaction Z-score [1, 22]: 0.643 ± 0.31
promoter activity interaction Z-score [2, 7]: -0.0698 ± 0.15
promoter activity interaction Z-score [2, 8]: -0.00609 ± 0.034
promoter activity interaction Z-score [2, 9]: 0.0977 ± 0.018
promoter activity interaction Z-score [2, 10]: -0.311 ± 0.1
promoter activity interaction Z-score [2, 11]: 0.087 ± 0.12
promoter activity interaction Z-score [2, 12]: 0.0472 ± 0.028
promoter activity interaction Z-score [2, 13]: -0.0746 ± 0.027
promoter activity interaction Z-score [2, 14]: -0.46 ± 0.051
promoter activity interaction Z-score [2, 15]: -0.222 ± 0.18
promoter activity interaction Z-score [2, 16]: -0.0625 ± 0.059
promoter activity interaction Z-score [2, 17]: -0.00193 ± 0.23
promoter activity interaction Z-score [2, 18]: -0.245 ± 0.077
promoter activity interaction Z-score [2, 19]: -0.192 ± 0.041
promoter activity interaction Z-score [2, 20]: -0.163 ± 0.035
promoter activity interaction Z-score [2, 21]: -0.112 ± 0.052
promoter activity interaction Z-score [2, 22]: -0.2749 ± 0.002
promoter activity interaction Z-score [3, 7]: 0.23 ± 0.46
promoter activity interaction Z-score [3, 8]: -0.204 ± 0.21
promoter activity interaction Z-score [3, 9]: 0.703 ± 0.91
promoter activity interaction Z-score [3, 10]: 0.0892 ± 0.53
promoter activity interaction Z-score [3, 11]: 0.678 ± 0.061
promoter activity interaction Z-score [3, 12]: 0.797 ± 0.28
promoter activity interaction Z-score [3, 13]: 1.14 ± 0.72
promoter activity interaction Z-score [3, 14]: -0.107 ± 0.53
promoter activity interaction Z-score [3, 15]: 0.461 ± 0.27
promoter activity interaction Z-score [3, 16]: 0.0383 ± 0.29
promoter activity interaction Z-score [3, 17]: 0.0292 ± 0.36
promoter activity interaction Z-score [3, 18]: 0.0474 ± 0.046
promoter activity interaction Z-score [3, 19]: 1.42 ± 0.14
promoter activity interaction Z-score [3, 20]: 1.05 ± 0.48
promoter activity interaction Z-score [3, 21]: 0.898 ± 0.69
promoter activity interaction Z-score [3, 22]: 0.846 ± 0.19
promoter activity interaction Z-score [4, 7]: 0.088 ± 0.58
promoter activity interaction Z-score [4, 8]: -0.319 ± 0.36
promoter activity interaction Z-score [4, 9]: 0.652 ± 0.036
promoter activity interaction Z-score [4, 10]: 0.106 ± 0.47
promoter activity interaction Z-score [4, 11]: 0.612 ± 0.26
promoter activity interaction Z-score [4, 12]: 0.925 ± 0.46
promoter activity interaction Z-score [4, 13]: 0.609 ± 0.17
promoter activity interaction Z-score [4, 14]: 0.778 ± 0.55
promoter activity interaction Z-score [4, 15]: 0.467 ± 0.023
promoter activity interaction Z-score [4, 16]: -0.206 ± 0.25
promoter activity interaction Z-score [4, 17]: 0.275 ± 0.38
promoter activity interaction Z-score [4, 18]: 0.757 ± 0.4
promoter activity interaction Z-score [4, 19]: 0.385 ± 0.34
promoter activity interaction Z-score [4, 20]: 1.01 ± 0.081
promoter activity interaction Z-score [4, 21]: 0.222 ± 0.11
promoter activity interaction Z-score [4, 22]: 1.08 ± 0.62
promoter activity interaction Z-score [5, 7]: -0.0338 ± 0.24
promoter activity interaction Z-score [5, 8]: -0.139 ± 0.028
promoter activity interaction Z-score [5, 9]: -0.137 ± 0.026
promoter activity interaction Z-score [5, 10]: 0.0469 ± 0.46
promoter activity interaction Z-score [5, 11]: 0.0426 ± 0.12
promoter activity interaction Z-score [5, 12]: 0.0745 ± 0.03
promoter activity interaction Z-score [5, 13]: -0.157 ± 0.17
promoter activity interaction Z-score [5, 14]: -0.0373 ± 0.73
promoter activity interaction Z-score [5, 15]: 0.0115 ± 0.12
promoter activity interaction Z-score [5, 16]: -0.148 ± 0.13
promoter activity interaction Z-score [5, 17]: -0.0916 ± 0.13
promoter activity interaction Z-score [5, 18]: 0.0598 ± 0.27
promoter activity interaction Z-score [5, 19]: -0.0461 ± 0.098
promoter activity interaction Z-score [5, 20]: -0.0772 ± 0.096
promoter activity interaction Z-score [5, 21]: -0.0369 ± 0.08
promoter activity interaction Z-score [5, 22]: 0.0279 ± 0.51
promoter activity interaction Z-score [6, 7]: -0.367 ± 0.24
promoter activity interaction Z-score [6, 8]: -0.79 ± 0.24
promoter activity interaction Z-score [6, 9]: -0.414 ± 0.28
promoter activity interaction Z-score [6, 10]: -0.864 ± 0.42
promoter activity interaction Z-score [6, 11]: 0.453 ± 0.31
promoter activity interaction Z-score [6, 12]: 0.956 ± 0.37
promoter activity interaction Z-score [6, 13]: 0.349 ± 0.2
promoter activity interaction Z-score [6, 14]: -0.174 ± 0.0082
promoter activity interaction Z-score [6, 15]: -0.798 ± 0.98
promoter activity interaction Z-score [6, 16]: -0.615 ± 0.57
promoter activity interaction Z-score [6, 17]: -0.016 ± 0.46
promoter activity interaction Z-score [6, 18]: -0.0987 ± 0.39
promoter activity interaction Z-score [6, 19]: -0.558 ± 0.11
promoter activity interaction Z-score [6, 20]: -0.589 ± 0.39
promoter activity interaction Z-score [6, 21]: -0.155 ± 0.7
promoter activity interaction Z-score [6, 22]: -0.224 ± 1.2
